Bioassay records deposited in PubChem by National Center for Advancing Translational Sciences (NCATS).
Only some compounds are listed: those with a hit (about 3.1% of all), similar ones and a draw of the others.
Tau fluor counter – counter-screen for tau fibril formation inhibitors; hit rate 0.93% among 280,000; tau K18 P301L Alexa594 fluorescence, heparin fibrillization; AID 1463; Potency, µM (highest dose often 57.7 µM), for inactives: at the top dose activity change, negative = decrease; also: nearly all actives have a fitted effect of over 55% in size
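Human tau K18 P301L (15 uM unlabeled, 0.24 uM Alexa 594-labeled) in 100 mM sodium acetate pH 7 with 20 uM heparin, 6 hr at 37 C. ThT 30 uM added, 1 hr ambient; Alexa 594 FP and total fluorescence read at 555/632 nm.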
TRb-SRC2 inh – disrupts binding of human TR beta to SRC2 | TRbeta-SRC2 peptide binding, fluorescence polarization; receptor liganded with 1 µM T3 | Potency, µM (top dose mostly 106 µM), without a hit: at the highest dose activity change, negative = inhibition, hits mostly inhibitors | hit rate 0.065% among 280,000;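 also: plate controls were bound peptide for no effect and peptide without receptor for full effect; nearly all actives have a fitted effect of over 50% in size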
Target sequence (P10828 whole entry, looked up): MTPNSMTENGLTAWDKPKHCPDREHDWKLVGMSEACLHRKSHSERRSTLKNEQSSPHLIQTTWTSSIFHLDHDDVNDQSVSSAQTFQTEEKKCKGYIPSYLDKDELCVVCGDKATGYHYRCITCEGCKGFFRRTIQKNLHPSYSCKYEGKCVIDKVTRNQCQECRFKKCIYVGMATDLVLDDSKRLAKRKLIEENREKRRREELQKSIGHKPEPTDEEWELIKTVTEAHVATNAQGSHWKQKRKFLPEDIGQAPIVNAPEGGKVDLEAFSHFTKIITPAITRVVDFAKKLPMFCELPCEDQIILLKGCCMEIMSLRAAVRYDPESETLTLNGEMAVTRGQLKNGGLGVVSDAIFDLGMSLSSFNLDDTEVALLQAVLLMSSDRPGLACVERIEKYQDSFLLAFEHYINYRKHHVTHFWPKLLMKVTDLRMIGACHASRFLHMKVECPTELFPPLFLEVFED
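Fluorescence polarization of 20 nM Texas Red SRC2 peptide with 0.6 uM human TRb ligand-binding domain, in Tris buffer with 1uM T3 and 5% DMSO. Incubated 5 hr ambient; normalized to unbound and bound controls.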
Tau FP inhib – tau fibrillization inhibition (FP). P10636. Potency, µM (doses to about 57.7 µM), inactives show at the highest dose activity, negative = inhibition, most hits filed as inhibitors. hit rate 0.39% among 280,000. AID 1468. K18 P301L tau heparin fibrillization, Alexa594 FP, 6 h; also: nearly all actives have a fitted effect of over 55% in size
Target sequence (P10636 561-689 P618L limits assumed): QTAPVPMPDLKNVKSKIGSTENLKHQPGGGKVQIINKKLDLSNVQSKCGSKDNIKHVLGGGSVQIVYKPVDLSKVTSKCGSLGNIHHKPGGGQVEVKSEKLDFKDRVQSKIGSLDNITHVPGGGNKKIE
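Compound effects on tau fibrillization are measured by Alexa 594 fluorescence polarization (ex 555, em 632 nm). K18 P301L tau is used at 15 uM with 0.24 uM labeled tracer, and 20 uM heparin induces aggregation over 6 hr at 37 C.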
TexasRed fluor – alters Texas Red total fluorescence, flagging assay interference | TRb/SRC2 Texas Red total fluorescence interference | Potency, µM (top dose mostly 106 µM), without a hit: at the top dose fluorescence change, negative = quenching | hit rate 0.29% among 280,000 | AID 1479; active = well fitted curve in either direction with a large enough effect; inconclusive = small, poorly fitted or top-dose-only effect
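Flags fluorescent or light-absorbing compounds by total fluorescence, S + 2P, at 555 nm excitation and 632 nm emission. Mixture: 20 nM Texas Red SRC2 peptide, 0.6 uM human TRb LBD, 1 uM T3, 5% DMSO; compound exposure 5 h at ambient temperature.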
Tau fibril ThT – inhibitors of human tau fibril formation, thioflavin T binding | P10636 | recombinant tau K18 P301L, heparin-induced fibrillization, ThT fluorescence | Potency, µM (highest dose often 57.4 µM), for the others: at the top dose activity, negative = inhibition, most hits filed as inhibitors | hit rate 2.1% among 270,000 | AID 1460; also: nearly all actives have a fitted effect of over 55% in size
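Fibril formation assay: tau K18 P301L at 15 uM with trace Alexa 594 label, heparin inducer 20 uM, pH 7 sodium acetate buffer, 37 C for 6 hr; endpoint ThT signal.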
Starred values were filed as active, the others as inactive; ? = inconclusive; . = no result shown; [ ] = remark or other dose. Unless noted, calls follow the shape of the dose curve; as a rule, active = well fitted curve in the direction sought with a large enough effect; inconclusive = small, poorly fitted or top-dose-only effect, or another doubt; inactive = no such curve, though single readings can be large; an effect the other way counts as inactive or inconclusive. Unless noted, % is scaled to controls: 0 for no effect and ±100 for the full control effect; potency is read from the fitted curve at half-maximal effect.

SMILES	Tau fluor counter	TRb-SRC2 inh	Tau FP inhib	TexasRed fluor	Tau fibril ThT
Nc1cc(N2CCCCC2)c(Cl)cc1[N+](=O)[O-]	?	6%	-2%	-2%	13µM*
CC(=O)Nc1ccccc1-c1nc2ccccc2n(C(C)C(=O)Nc2ccccc2C(F)(F)F)c1=O (stereo not given)	4%	-3%	-2%	-1%	5%
CCCCn1c(SCC(=O)NCc2ccc(C)cc2)nc2c(sc3ccccc32)c1=O	-6%	2%	-5%	4%	1%
CC(O)CCCCCCC/C=C/C=C/C(N)=O (stereo not given)	-20%[11.6 µM]	5%[11.2 µM]	4%[11.6 µM]	-3%[11.2 µM]	?
Cc1ccc2c(c1)c(N=Nc1cccc(C(=O)O)c1)c(O)n2C	-7%	0%	2%	-14%	14µM*
S=C(N=Nc1ccccc1)NNc1ccccc1	20µM*[quencher]	4%	?	-7%	25µM*
CC1(C)CC(=O)C(Sc2ccccc2[N+](=O)[O-])=C(O)C1	-3%	1%	-4%	-1%	-15%
O=C(N/N=C/c1cc([N+](=O)[O-])cc([N+](=O)[O-])c1O)/C(=C\c1cccs1)NC(=O)c1ccccc1	-9%	3%	13%	-9%	13µM*
CN1CCN(c2ncnc3c2[nH]c2ccc(F)cc23)CC1	-5%	2%	9%	-2%	-5%
CCOc1ccc(Br)cc1C1C(C(=O)OC)=C(C)NC2=C1C(=O)c1ccccc12 (stereo not given)	7.9µM*[quencher]	6%	1%	-4%	10µM*
CCOC(=O)c1ccc2c(c1)C1C=CCC1C(C(=O)O)N2 (stereo not given)	?	-3%	?	?	?
CC(=O)N1[C@H](Cc2ccccc2)C=C[C@]1(C)C(=O)O	3%	6%	0%	-5%	-3%
Cc1nc2ccccc2c(=O)n1/N=C/c1ccc([N+](=O)[O-])o1	?	-6%	?	-4%	28µM*
O=C(CN1C(=O)COc2ccc(S(=O)(=O)N3CCOCC3)cc21)N1CCN(c2ccc(Cl)cc2)CC1	-12%	-5%	0%	0%	3%
COc1cc(/C=N/NC(=O)C(Cc2c[nH]c3ccccc23)NC(=O)OCC(C)C)cc([N+](=O)[O-])c1OCc1ccccc1 (stereo not given)	?	-2%	16%	-1%	-17%
CCc1ccc(C2CC(=O)N3CN(c4ccccc4)CSC3=C2C#N)cc1 (stereo not given)	?	2%	?	0%	32µM*
CC1(C)c2ccccc2N2CCC(=O)NC21/C=C/c1ccco1 (stereo not given)	-11%	?	-4%	45µM*[fluorescent]	?
O=C(Nc1nnc(S(=O)(=O)N2CCCCCC2)s1)c1ccccc1	?	-11%	1%	?	14µM*
Cc1ccc(NCC(=O)N/N=C/c2cccc(Oc3ccccc3)c2)cc1	10µM*[quencher]	-10%	15%	1%	?
O=C(COCc1cc(-c2cccs2)on1)N1CCN(c2cccc(Cl)c2)CC1	-25%	-9%	7%	?	?
Nc1ccc(Nc2nc(-c3ccncc3)cs2)cc1	?	4%	7%	-7%	?
C=CSc1sc(Cl)c(N2CCOCC2)c1[N+](=O)[O-]	?	-1%	-6%	-15%	14µM*
CC(=O)c1ccc(N2CCN(S(=O)(=O)c3ccc4[nH]c5c(c4c3)CCCCC5)CC2)cc1	?	6%	-7%	-1%	-13%
CCN1C/C(=C/c2ccc(N3CCOCC3)cc2)C(=O)/C(=C/c2ccc(N3CCOCC3)cc2)C1	-10%	6%	-7%	0%	0.63µM*
O=C(Nc1ccccc1F)Nc1ccccc1F	-4%	-3%	-2%	1%	1%
SMILES	Tau fluor counter	TRb-SRC2 inh	Tau FP inhib	TexasRed fluor	Tau fibril ThT
CCCCn1c(N)c(-c2nc3ccccc3s2)c2c([N+](=O)[O-])nn(C)c(=O)c21	?	6%	8%	0%	14µM*
Cc1ccc(-c2nc(C(=O)NCc3ccc(Cl)cc3)c3n2CCCCC3)cc1	-22%	5%	-5%	-3%	2%
COc1ccc(-n2cc(C(=O)OCc3ccc(F)c(F)c3)c3ccccc3c2=O)cc1	-8%	-21%	-3%	0.079µM*[quencher]	4%
Cc1nn(-c2ccccn2)c2c1C(=O)C(Br)CC2 (stereo not given)	?	?	3.2µM*	-11%	2.8µM*
COc1ccc(C)cc1NS(=O)(=O)c1ccc2oc(=O)c3ncn(C)c3c2c1	0%	1%	-6%	0%	7%
O=C(O)c1cc2ccccc2c(Cc2cc3ccccc3c(C(=O)O)c2O)c1O (tested in a mixture with another compound)	.	0%[53 µM]	.	-7%[53 µM]	.
CC(=O)Oc1ccc(-c2csc(Nc3ccc(S(N)(=O)=O)cc3)n2)cc1	12%[2.34 µM]	5%	11%[2.34 µM]	-7%	0%
COc1ccc(/C=C/C(=O)c2ccc(O)cc2O)cc1	?	3%	-15%	-6%	11µM*
COc1cc(NCCCC(C)N)c2ncccc2c1 (stereo not given)	?	28µM*	?	45µM*[fluorescent]	25µM*
C/C(=N\NC(=O)c1ccccc1O)C1C(=O)c2ccccc2C1=O	?	0%	12%	?	5µM*
COc1cccc(NC(=O)Nc2cccc(C(=O)O)c2)c1	-4%	-3%	6%	2%	-10%
C=CC[n+]1c(-c2ccc(Cl)cc2Cl)csc1Nc1ccc(NC(C)=O)cc1	25µM*[quencher]	5%	?	0%	?
Oc1c(Cl)cc(Cl)cc1/C=N/NC(=S)NC1CC2C=CC1C2 (stereo not given)	28µM*[quencher]	0%	7%	-8%	?
NS(=O)(=O)c1ccc(Nc2ccc([N+](=O)[O-])c3nonc23)cc1	-22%	4%	-11%	-2%	16µM*
COc1cc(/C=C2\SC(=S)N(Nc3ccccc3)C2=O)ccc1O	28µM*[quencher]	1%	11%	1%	11µM*
CCOc1cc(/C=N/NC(=O)c2cccc([N+](=O)[O-])c2)ccc1OS(=O)(=O)c1ccccc1	14µM*[quencher]	-1%	-8%	-2%	-17%
CCCNC(=O)N1[C@H](c2ccc(C)s2)[C@@H](C)C(=O)[C@@H](C)[C@@H]1c1ccc(C)s1	-3%	5%	0%	2%	5%
C/C(=N\N=C\c1ccc(N(C)C)cc1)c1cccc([N+](=O)[O-])c1	-29%	7%	9%	-6%	1.3µM*
COc1ccccc1N1CCN(C(=O)c2ccc3nc(-c4ccco4)c(-c4ccco4)nc3c2)CC1	-15%	5%	9%	-3%	?
C/C(=N\Nc1ccc(C#N)cc1[N+](=O)[O-])c1ccc(O)cc1	?	2%	9%	-9%	?
Cc1ccc(C(=O)Nc2ccc(C(=O)N/N=C/c3c[nH]c4ccccc34)cc2)cc1	14µM*[quencher]	5%	11%	-10%	13µM*
